High-throughput results: PubChem, Broad Institute
Rows were chosen to be rich in hits. Some 2.1% of all compounds tested hit in one or more screens of this group.
ROS inducer: ROS inducers in U2OS cancer cells, primary screen, cell-based, H2DCF-DA fluorescence | U2OS ROS induction | 46,000 compounds, 2% hits | ROS induction (% of piperlongumine), % at 10 µM; in the data active = ROS induction above about 79%, passing the limit was not always enough
YB-1 expr inh: inhibitors of YB-1 gene expression, primary screen, cell-based, fluorescence. U2OS, qRT-PCR YB-1 vs CDIP delta delta Cp, 16 h; stronger effect = higher value; zero = DMSO, each unit about twofold. delta delta Cp (YB-1 minus CDIP) (concentration not given with the values). 30,000 compounds, 0.37% hits;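 active = delta delta Cp rounded down to an integer at or above 3, about 3 SD of DMSO wells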;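 note: higher means less YB-1 transcript or more CDIP transcript relative to DMSO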
Each line names hits and unclear results; the compound was inactive in the other large screens.

O=C1CSC(c2ccccc2)N1c1cccnc1 (centres undefined)	none (no result: YB-1 expr inh)
Cc1noc(C)c1S(=O)(=O)N(C)C[C@H]1Oc2ccc(NS(=O)(=O)c3cccs3)cc2CC(=O)N([C@@H](C)CO)C[C@H]1C	none
COc1ccccc1CN(C)C[C@H]1OCc2cnnn2CCCC(=O)N([C@H](C)CO)C[C@H]1C	ROS inducer 113
COc1ccc(-c2cc(-c3ccccc3)c(C#N)c(SCS(=O)Cc3ccccc3)n2)cc1 (centres undefined)	ROS inducer 87 (no result: YB-1 expr inh)
Cc1noc(C)c1S(=O)(=O)Nc1cccc2c1O[C@@H](CN(C)S(=O)(=O)c1ccc(Cl)cc1)[C@@H](C)CN([C@@H](C)CO)C2=O	none
O=S(=O)(N[C@@H]1CCCN(Cc2cccc(OCCO)c2)C1)c1ccc(Cl)c(Cl)c1	none
CC(C)COC(=O)C(C)Oc1ccc2c3c(c(=O)oc2c1)CCC3 (centres undefined)	ROS inducer 122 (no result: YB-1 expr inh)
C[C@H]1CN([C@@H](C)CO)C(=O)c2cccc(NS(=O)(=O)c3cn(C)cn3)c2O[C@H]1CN(C)S(=O)(=O)c1cn(C)cn1	none
c1ccc2sc(SCc3cn4cccnc4n3)nc2c1	none (no result: YB-1 expr inh)
C[C@H]1CN([C@@H](C)CO)C(=O)c2cc(NC(=O)Nc3ccc4c(c3)OCO4)ccc2O[C@H]1CN(C)C(=O)Nc1ccc(F)cc1	ROS inducer 86
C[C@@H]1CN([C@@H](C)CO)C(=O)Cc2cc(NS(=O)(=O)c3cccs3)ccc2O[C@@H]1CN(C)Cc1ccc(-c2ccccc2)cc1	none
Cc1noc(C)c1NC(=O)N(C)C[C@@H]1Oc2c(NC(=O)Nc3ccc4c(c3)OCO4)cccc2C(=O)N([C@@H](C)CO)C[C@H]1C	ROS inducer 115
CC1(C)CCc2cc(-c3ccn(S(=O)(=O)c4cccc(C(F)(F)F)c4)n3)ccc2O1	none
COc1ccc(NC(=O)CSc2nnc(-c3cccc(Cl)c3)n2C)cc1	none (no result: YB-1 expr inh)
Cc1noc(C)c1S(=O)(=O)N(C)C[C@H]1Oc2ccc(NS(=O)(=O)c3ccc(F)cc3)cc2C(=O)N([C@H](C)CO)C[C@H]1C	none
CCOC(=O)c1oc2cc(O)c(CC)cc2c(=O)c1-c1ccc2c(c1)OCCO2	none (no result: YB-1 expr inh)
C[C@@H]1CN([C@H](C)CO)C(=O)c2cccc(NC(=O)c3ccncc3)c2O[C@H]1CN(C)C	none
Cc1cc2ncn(CCC3CCCCC3)c2cc1C	none (no result: YB-1 expr inh)
COc1ccc(CCNC(=O)[C@@]2(Sc3ccc(C)cc3)CC(=O)N(C3CCCCC3)[C@@H]2c2ccc(CO)cc2I)cc1	ROS inducer 160
CCN(CC)c1c(C#N)c(SCC(=O)c2cccs2)cc2c1CCCC2	ROS inducer 91.7
COc1ccc(NC(=O)Nc2ccc3c(c2)CC(=O)N([C@@H](C)CO)C[C@H](C)[C@H](CN(C)S(=O)(=O)c2cn(C)cn2)O3)cc1	none
O=C(c1ccccc1Oc1nc([N+](=O)[O-])nn1Cc1ccccc1F)N1CCCC1	none (no result: YB-1 expr inh)
Cc1noc(C)c1S(=O)(=O)Nc1ccc2c(c1)CC(=O)N([C@H](C)CO)C[C@@H](C)[C@H](CN(C)CC1CCCCC1)O2	ROS inducer 109
CCc1ccc(-c2cn3c4ccccc4nc3n2CCN2CCOCC2)cc1	ROS inducer 89 (no result: YB-1 expr inh)
c1ccc(Oc2ncnc3sc4c(c23)CCCC4)cc1	none (no result: YB-1 expr inh)
CCc1c(C)c(C#N)c2nc3ccccc3n2c1NCCC(C)C	ROS inducer 157 (no result: YB-1 expr inh)
C[C@@H]1CCCCO[C@@H](CN(C)S(=O)(=O)c2ccc(F)cc2)[C@@H](C)CN([C@H](C)CO)C(=O)c2cc(NC(=O)Nc3ccc(F)cc3)ccc2O1	none
COc1ccc(NC(=O)Nc2cccc3c2O[C@@H](CN(C)Cc2ccc(C(=O)Nc4ccccc4N)cc2)[C@H](C)CN([C@H](C)CO)C3=O)cc1	none
CSc1nnc2c(n1)OC(C1CC=C(C)CC1)Nc1ccccc1-2 (centres undefined)	ROS inducer 102.8
COc1ccc(S(=O)(=O)Nc2ccc3c(c2)CC(=O)N([C@@H](C)CO)C[C@@H](C)[C@@H](CN(C)CC2CCCCC2)O3)cc1	none
COC(=O)c1c(NC(=O)C2CC(=O)NN2Cc2ccccc2)sc2c1CCC(C)C2 (centres undefined)	none (no result: YB-1 expr inh)
CCn1c2ccccc2c2cc(NC(=O)Cc3ccccc3[N+](=O)[O-])ccc21	none (no result: YB-1 expr inh)
Cc1cc(C)c(NC(=O)C(CCS(C)(=O)=O)N2C(=O)c3ccc(Br)cc3C2=O)c(C)c1 (centres undefined)	none (no result: YB-1 expr inh)
COc1cc(-c2coc3cc(O)cc(O)c3c2=O)c(OC)cc1O	none
COc1ccc(NC(=O)N(C)C[C@H]2Oc3ccc(NS(=O)(=O)c4ccc(OC)cc4)cc3CC(=O)N([C@H](C)CO)C[C@H]2C)cc1	ROS inducer 81
Cc1cccc(Oc2ccc(N3C(=O)C4C5C=CC(C5)C4(C)C3=O)cc2)c1C (centres undefined)	none (no result: YB-1 expr inh)
Cn1c2c(c(=O)n(C)c1=O)CN(C1CCCC1)CN2	YB-1 expr inh 3.95
Cc1ccc(-n2nnc3c(SCC(=O)N4CCCC4)ncnc32)cc1	ROS inducer 134 (no result: YB-1 expr inh)
CCOC(=O)c1cnc2c(ccc3ccccc32)c1NCc1ccco1	none (no result: YB-1 expr inh)
COc1cc(C(=O)OC[C@@]2(O)CO[C@H](OC3C(CO)OC(Oc4cc(OC)c(OC)c(OC)c4)C(O)C3O)[C@@H]2O)cc(OC)c1O (some centres undefined)	none
COc1ccc(S(=O)(=O)Nc2ccc3c(c2)CC(=O)N([C@H](C)CO)C[C@@H](C)[C@H](CN(C)CC2CC2)O3)cc1	YB-1 expr inh 3.2
CC(C)c1ccc(N2C(=O)SC(c3ccccc3)C2=O)cc1 (centres undefined)	none (no result: YB-1 expr inh)
C[C@@H]1CN([C@@H](C)CO)C(=O)c2cc(NC(=O)Nc3ccc(C(F)(F)F)cc3)ccc2O[C@@H]1CN(C)Cc1ccc(Oc2ccccc2)cc1	none
C[C@@H]1CN([C@H](C)CO)C(=O)Cc2cc(NS(=O)(=O)c3ccc(F)cc3)ccc2O[C@H]1CN(C)Cc1ccc2c(c1)OCO2	ROS inducer 129
C[C@H]1CN([C@@H](C)CO)C(=O)c2cccc(NC(=O)c3ccc(-c4nccs4)cc3)c2O[C@H]1CN(C)S(C)(=O)=O	none
O=C1C=CC(O)(/C=C/C(=O)OC[C@H]2O[C@@H](Oc3ccc(O)cc3)[C@H](O)[C@@H](OC(=O)/C=C/C3(O)C=CC(=O)C=C3)[C@@H]2O)C=C1	ROS inducer 127
COC(=O)CCCCCCC(=O)Nc1ccc(C2OC(CSc3ccccn3)CC(c3ccccc3)O2)cc1 (centres undefined)	none
O=C(c1ccccc1)C1CCN(S(=O)(=O)c2ccc(Cl)cc2)CC1	none (no result: YB-1 expr inh)
C[C@H]1CN([C@@H](C)CO)C(=O)c2cc(NC(=O)CCCN(C)C)ccc2O[C@@H]1CN(C)CC1CCCCC1	none
